An excerpt weighted towards active compounds, which were near 28% of everything screened.
hDAT+cocaine: human DAT dopamine uptake with cocaine, either direction; B-score at 10 µM; actives 1.3% (n = 110,000); LLC-PK1 hDAT cells, [14C]-dopamine uptake with cocaine IC80; actives deviate in either direction; Q01959;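 active means Z score or B-score, a plate-position-corrected score, falls beyond the plate's 99.7% confidence bounds, in either direction; inactive means both scores lie inside the 99.7% bounds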;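 further: scored against the spread of the other compound wells on the same plate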
Target sequence (Q01959 whole entry, looked up): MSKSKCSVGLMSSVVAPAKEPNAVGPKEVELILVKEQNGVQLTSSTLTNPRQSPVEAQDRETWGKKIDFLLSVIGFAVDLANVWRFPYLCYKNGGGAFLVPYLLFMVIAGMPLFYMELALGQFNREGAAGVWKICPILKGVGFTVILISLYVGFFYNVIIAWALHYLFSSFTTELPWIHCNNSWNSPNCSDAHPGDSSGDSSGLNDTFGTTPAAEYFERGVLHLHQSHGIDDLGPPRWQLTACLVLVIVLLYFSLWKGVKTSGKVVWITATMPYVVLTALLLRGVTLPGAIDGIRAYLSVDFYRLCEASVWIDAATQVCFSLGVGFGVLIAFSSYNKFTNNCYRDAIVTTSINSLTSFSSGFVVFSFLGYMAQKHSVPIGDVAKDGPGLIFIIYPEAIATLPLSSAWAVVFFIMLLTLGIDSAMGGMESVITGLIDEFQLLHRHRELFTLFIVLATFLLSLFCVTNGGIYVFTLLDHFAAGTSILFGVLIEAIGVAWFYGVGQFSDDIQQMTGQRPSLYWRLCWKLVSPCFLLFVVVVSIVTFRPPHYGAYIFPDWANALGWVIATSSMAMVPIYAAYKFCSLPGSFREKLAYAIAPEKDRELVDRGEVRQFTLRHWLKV
CYP2C19 inhib: human CYP2C19 inhibition; P33261; CYP2C19 Supersomes, luciferin-H EGE luminescence, 30 min; inhibition, % at 5 µM; actives 21% (n = 96,000); AID 778;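 active means CYP2C19 inhibition above a set limit at 5 µM in the primary screen, cut at about 50% in these data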;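 further: plate controls were negative control wells for no effect and 2.5 mM tranylcypromine positive control for full effect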
CYP2C9 act: increases human cytochrome P450 2C9 activity; P11712; recombinant CYP2C9, luciferin-H conversion, luminescence; active compounds read high; factor 1 = untreated enzyme, 0 = blocked; activation factor at 5 µM; actives 1.4% (n = 96,000);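 active means activation factor of 2 or more for CYP2C9 at a 5 µM dose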;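 further: 0 = sulfaphenazole-blocked wells and 1 = vehicle-only wells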
CYP2C19 act: activators of human cytochrome P450 2C19; P33261; recombinant CYP2C19, luciferin-H EGE luminescence; active compounds read high; 0 = fully inhibited enzyme, 1 = untreated enzyme; activation factor at 5 µM; 96,000 tested, under 10 active;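 active means activation factor of at least 2 at 5 µM in the primary screen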;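 further: 0 = wells with 2.5 mM tranylcypromine and 1 = vehicle-only wells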
D1 mod: allosteric modulators of human D1 dopamine receptor; B-score at 10 µM; actives 5.9% (n = 58,000); AID 641; HEK293 D1, CRE-luciferase, dopamine EC30 potentiation; actives deviate in either direction;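 active means luminescence count or its row- and column-corrected plate score outside the 99.7% band of the plate's sample wells, on either side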
CYP2C9 inhib: blocks human cytochrome P450 2C9 | P11712 | CYP2C9 Supersomes, luciferin-H conversion, luminescence | inhibition, % at 5 µM | actives 20% (n = 96,000);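 active means blocking of liver enzyme CYP2C9 beyond about 50% at 5 µM, limit read from the data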
D1 PAM confirm: D1 receptor (human) allosteric modulation, confirmed; shares compounds with D1 mod; HEK293 D1 CRE-luciferase, dopamine EC30 potentiation; active compounds read high; luminescence at 10 µM; actives 88% (n = 2,200); AID 642;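 active means luminescence in either of two replicates above the same-plate mean plus 3 SD of the low-dose dopamine control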
D1 no dopamine: activates D1 CRE-luciferase signal without dopamine present; actives 0.8% (n = 1,900); AID 646; shares compounds with D1 mod; HEK293 D1 CRE-luciferase, luminescence, no dopamine; active compounds read high; luminescence at 10 µM; in the data active means luminescence above about 3900
Isoprot counter: isoproterenol response counter-screen activity for D1 modulators; shares compounds with D1 mod; HEK293 D1 CRE-luciferase, isoproterenol EC30 counter-screen; calls only at 10 µM; actives 63% (n = 2,200); AID 647;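 active means luminescence in either replicate above plate mean of wells with a partly effective reference agonist dose plus 3 SD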;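 further: isoproterenol raises cAMP through native beta-adrenoceptor Gs so signal bypasses D1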
Numbers without * were called inactive; i = inactive; . = not tested or not shown; + = active, no number.

SMILES	hDAT+cocaine	CYP2C19 inhib	CYP2C9 act	CYP2C19 act	D1 mod	CYP2C9 inhib	D1 PAM confirm	D1 no dopamine	Isoprot counter
COc1cc(OC)c(NC(=O)CCNC(=O)Cn2ccc3ccccc3c2=O)cc1Cl	-0.94	1	0.9	1	.	10	.	.	.
COC1(OC)N=C(N)C2(C#N)C(c3cccc(Oc4ccccc4)c3)C12C#N (stereo unspecified)	0.98	59*	0.4	0.4	19*	56*	16148*	1756	+
CCCCCCNC(=O)Cc1nc2nc(C)cc(C)n2n1	0.19	-12	1.2	1.1	-0.7	-15	.	.	.
COC(=O)c1nc(N)sc1-c1ccccc1	-0.028	32	1	0.7	11*	0	21800*	1648	+
Cc1c(NC2=NC3(CCCCC3)Cc3ccccc32)c(=O)n(C)n1-c1ccccc1	-0.17	.	.	.	.	.	.	.	.
CCSc1nnc2n(N)c(=O)c3ccccc3n12	-1.1	-4	1.1	1	.	-9	.	.	.
NC(=O)COc1c(-c2ccccc2)oc2ccccc2c1=O	-0.68	27	0.8	0.7	2.6*	17	15448*	1588	+
CCCCNC(=O)c1ccc2nc(-c3ccco3)c(-c3ccco3)nc2c1	0.21	4	0.7	1	3.8*	31	8120*	1444	i
C[C@H](CS)C(=O)N1CCC[C@H]1C(=O)O	-0.92	.	.	.	0.0089	.	.	.	.
N#Cc1cccc(-c2nnc(SCc3ccccc3C#N)o2)c1	1.1	27	1.1	0.7	2.7*	-14	5456	1604	+
CCOC(=O)C1CCCN(C(=O)c2cc3nc(-c4cccc(OC)c4)cc(C(F)(F)F)n3n2)C1 (stereo unspecified)	2.7*	86*	0.2	0.1	11*	84*	14152*	1432	+
CS(=O)(=O)N(CCc1ccccc1)CC(=O)N1CCCCC1	1.8	7	1.1	0.9	-0.46	-10	.	.	.
COc1ccc(CN(C2CCCC2)S(=O)(=O)c2ccc(-n3cnnn3)cc2)cc1OC	1.9	.	.	.	5.5*	.	10040*	1604	i
O=C1C(c2ccc(F)cc2)N(Cc2ccc3c(c2)OCO3)C(=O)CN1C1CCCC1 (stereo unspecified)	0.14	13	0.8	0.9	-0.63	24	.	.	.
COc1ccc(Cl)cc1NC(=O)NCCCl	-0.59	18	1.1	0.8	.	-12	.	.	.
CC1N=C2c3ccccc3N=C(SCc3cc(=O)n4cc(Cl)ccc4n3)N2C1=O (stereo unspecified)	0.55	.	.	.	4.2*	.	10900*	1568	+
CN(c1ccccc1C(N)=O)S(=O)(=O)c1ccccc1	-0.11	.	.	.	0.45	.	.	.	.
C=CCNc1nc(-c2ccccc2)nc(-n2ccnc2)n1	-0.4	35	0.5	0.7	8.7*	46	22092*	1636	+
C#CCOCCOCCOCCNc1nc(N2CCN(C(=O)[C@H](CCC(=O)O)n3cc(C(N)CO)nn3)CC2)nc(N2CCN(C(=O)[C@H](CCC(=O)O)n3cc(C(N)CC(C)C)nn3)CC2)n1 (stereo partly specified)	-0.23	.	.	.	.	.	.	.	.
NS(=O)(=O)c1ccc(NC(=O)CSc2nnc(COc3ccccc3Cl)n2C2CC2)cc1	-0.43	-3	1	1	.	4	.	.	.
CCCCOc1nc(N)nc(-c2ccccc2)n1	-0.67	48	0.8	0.5	15*	18	19712*	1784	+
Cn1cc(C(F)(F)F)nc1-c1ccc(OCC(O)CNCCOc2ccc(O)c(C(N)=O)c2)cc1 (stereo unspecified)	-0.2	.	.	.	.	.	.	.	.
CCOC(=O)N1CCN(Cc2ccccn2)CC1	0.5	3	0.9	1	.	13	.	.	.
CCN(CC(=O)Nc1ccc2c(c1)OCCO2)C(=O)c1cccc(S(=O)(=O)N2CCOCC2)c1	0.82	7	0.9	0.9	3*	9	5360	.	i
Cc1ccccc1OCC(O)Cn1c(NCCN(C)C)nc2c1c(=O)n(C)c(=O)n2C (stereo unspecified)	.	-1	1	1	8.2*	0	4948	1480	i
SMILES	hDAT+cocaine	CYP2C19 inhib	CYP2C9 act	CYP2C19 act	D1 mod	CYP2C9 inhib	D1 PAM confirm	D1 no dopamine	Isoprot counter
CCOC(=O)c1c(C2COc3ccccc3O2)csc1N (stereo unspecified)	0.47	91*	0.2	0.1	9.9*	80*	11276*	1584	+
CCCC(=O)c1c(NC(C)C)cc(C)oc1=O	1.3	8	2.2*	0.9	5.7*	-122	12004*	1700	+
CCOc1ccc(C(=O)OCc2nnc(-c3cccs3)o2)cc1OC	0.56	68*	0.2	0.3	15*	80*	16352*	1560	+
COC(=O)C1=C(C(=O)OC)[C@@H]2N(Cc3ccccc3)c3ccccc3[C@@]23C[C@@H](CO)N(C(=O)NC2CCCC2)C3=N1	0.28	.	.	.	.	.	.	.	.
CCOC(=O)c1cc(CC)sc1NC(=O)COC	-0.45	25	0.2	0.8	12*	84*	17728*	1632	+
CCSc1nnc2c(n1)OC1(CCCC1)Nc1ccccc1-2	-0.23	25	0.8	0.8	6.6*	21	15136*	1636	+
O=C(C1CCCN(S(=O)(=O)c2ccccc2)C1)N1CCN(c2ncccn2)CC1 (stereo unspecified)	0.93	.	.	.	-0.88	.	.	.	.
CCn1c(=O)cc(SCC(=O)Nc2ccc3c(c2)OCO3)c2ccccc21	0.41	71*	1.2	0.3	5.2*	-17	9432*	1616	i
CCC(=O)N1CCN(c2ccc(Cl)cc2NC(=O)c2ccc(Br)o2)CC1	-0.48	.	.	.	0.82	.	.	.	.
CCN(CC)c1nc(C#N)nc(N(CC)CC)n1	-0.0025	41	1.1	0.6	14*	-12	15976*	1596	+
CCOc1ccc(NC(=O)C2CCN(S(=O)(=O)c3c(C)n[nH]c3C)CC2)cc1	0.14	-8	1	1.1	-0.21	1	.	.	.
Cc1ccc(NC(=O)N(CCCN2CCOCC2)Cc2cc3cc4c(cc3[nH]c2=O)OCO4)cc1	.	16	0.9	0.8	-0.29	9	.	.	.
C/C=C/c1ccc(OCCCCN2C(=O)NC(C)(C)C2=O)c(OC)c1	-0.025	33	0.8	0.7	0.11	22	.	.	.
O=C1CC(c2ccc3c(c2)OCO3)c2cc3c(cc2N1)OCCO3 (stereo unspecified)	-2.8*	78*	0.1	0.2	11*	91*	11940*	1824	+
Cc1ccc(CCNC(=O)C2CCC(=O)N2C2CCCC2)cc1 (stereo unspecified)	-0.35	16	0.9	0.8	0.27	9	.	.	.
O=S1(=O)N=C(N2CCc3ccccc3C2)c2ccccc21	-0.58	40	1.2	0.6	2.4*	-20	6388*	1564	i
N#Cc1nc(N2CCCCC2)nc(N2CCOCC2)n1	-0.53	-1	1	1	7.5*	2	9460*	.	+
